Results published in PubChem BioAssay AID2284141 (EPA ToxCast).
Results filed as inconclusive are left out. The source made the active and inactive calls. How the source made its calls: active means hit-call score of the fitted dose curve at least 0.9, where 1 is the maximum; inconclusive means response in the unintended direction; inactive means score below 0.9.

What follows are compounds tested against hamster Adenylyl Cyclase, Adcy5 (gene 64532) (UniProt Q04400) (assay: ERF_FR_ENZ_rACFSK_Antagonist: Eurofins (ERF) Enzymatic LeadHunter Assay for hamster Adenylyl Cyclase Antagonism).
Chain of hamster Adenylyl Cyclase, Adcy5 (gene 64532) (Q04400 whole entry, looked up): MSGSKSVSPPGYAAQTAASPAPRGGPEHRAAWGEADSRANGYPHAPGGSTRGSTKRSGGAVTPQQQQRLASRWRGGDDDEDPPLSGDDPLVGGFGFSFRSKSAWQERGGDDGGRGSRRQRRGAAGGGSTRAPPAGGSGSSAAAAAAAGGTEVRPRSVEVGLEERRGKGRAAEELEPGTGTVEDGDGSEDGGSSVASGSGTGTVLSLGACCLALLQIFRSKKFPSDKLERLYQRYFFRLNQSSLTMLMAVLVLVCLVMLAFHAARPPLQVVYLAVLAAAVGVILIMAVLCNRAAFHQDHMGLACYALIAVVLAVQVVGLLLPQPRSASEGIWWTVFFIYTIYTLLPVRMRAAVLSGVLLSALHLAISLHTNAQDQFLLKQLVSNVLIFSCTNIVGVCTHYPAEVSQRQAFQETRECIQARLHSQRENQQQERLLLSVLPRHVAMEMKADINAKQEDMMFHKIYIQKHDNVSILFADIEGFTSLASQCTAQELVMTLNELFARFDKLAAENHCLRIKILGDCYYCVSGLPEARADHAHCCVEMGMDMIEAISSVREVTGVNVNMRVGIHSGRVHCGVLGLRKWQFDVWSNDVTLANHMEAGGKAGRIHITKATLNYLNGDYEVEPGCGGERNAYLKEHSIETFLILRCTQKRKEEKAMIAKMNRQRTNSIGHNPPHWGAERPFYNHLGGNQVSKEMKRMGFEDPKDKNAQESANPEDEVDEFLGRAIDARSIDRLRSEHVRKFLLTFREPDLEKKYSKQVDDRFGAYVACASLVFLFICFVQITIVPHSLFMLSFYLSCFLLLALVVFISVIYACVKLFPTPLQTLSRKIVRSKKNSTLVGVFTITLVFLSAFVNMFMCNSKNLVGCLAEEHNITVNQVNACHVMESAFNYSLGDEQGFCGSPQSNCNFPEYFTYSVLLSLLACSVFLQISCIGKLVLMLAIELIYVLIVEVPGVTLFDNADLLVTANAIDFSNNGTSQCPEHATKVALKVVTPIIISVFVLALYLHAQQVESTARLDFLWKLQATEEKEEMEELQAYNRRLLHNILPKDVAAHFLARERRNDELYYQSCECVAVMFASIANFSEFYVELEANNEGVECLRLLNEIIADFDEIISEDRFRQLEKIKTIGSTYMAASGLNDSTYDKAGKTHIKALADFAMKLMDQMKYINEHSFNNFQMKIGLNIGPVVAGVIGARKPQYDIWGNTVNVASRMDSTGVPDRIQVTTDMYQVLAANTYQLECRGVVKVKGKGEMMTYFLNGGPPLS
Protocol: ERF_FR_ENZ_rACFSK_Antagonist is a biochemical, single-readout assay that uses extracted gene-proteins in a cell-free assay. Measurements were taken 0.16 hour after chemical dosing in a 96-well plate. See Adenylyl Cyclase Hamster Enzymatic Antagonist Assay, Cerep.ERF_FR_ENZ_rACFSK_Antagonist is an assay component calculated from the ERF_FR_ENZ_rACFSK assay. It is designed to measure enzyme activity using a type of enzyme reporter as detected by fluorescence intensity with HTRF technology.Data from the assay component ERF_FR_ENZ_rACFSK_Antagonist was analyzed at the assay endpoint, ERF_FR_ENZ_rACFSK_Antagonist, in the positive analysis fitting direction relative to DMSO as the negative control and baseline of activity. Using a type of enzyme reporter, loss-of-signal activity can be used to understand changes in binding as they relate to gene ADCY5. To generalize the intended target to other relatable targets, this assay endpoint is annotated to the gpcr intended target family, where the subfamily is adenylyl cyclase.
Hamster cells are incubated for 10 minutes at room temprature. Test Sample Requirements: Minimum for 1) Screen: 60 ul of 10 mM stock -OR- 1 mg (pre-weighed) for 10 uM final testing. 2) Dose Response: 90 ul of 10 mM stock -OR- 1 mg (pre-weighed) for a top concentration at 10 uM.
`COc1cc(CCC(=O)CC(=O)CCc2ccc(O)c(OC)c2)ccc1O` was tested, and the outcome was “inactive”.
`COc1cccc2c1C(=O)c1c(O)c3c(c(O)c1C2=O)C[C@@](O)(C(=O)CO)C[C@@H]3O[C@H]1C[C@H](N)[C@H](O)[C@H](C)O1` was tested, and the AC50 was 2.6 µM (active).
With `O=C(/C=C/c1ccc(O)cc1)CC(=O)/C=C/c1ccc(O)cc1` the outcome was “inactive”.
